CHOP inhibitor: inhibitors of CHOP promoter induction, primary screen, cell-based, unfolded protein response, luciferase reporter. CHO-K1 CHOP-promoter luciferase, tunicamycin-induced, 15-18 h. inhibition, % at 10 µM. actives 3.8% (n = 220,000);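 active = compounds that reduced the stress-induced luciferase reporter signal by more than about 70% of percent inhibition, limit read from the data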;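 note: 0% = tunicamycin plus vehicle and 100% = wells without tunicamycin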
Lmaj promast: Leishmania major promastigote growth inhibition, primary screen. inhibition, % at 10 µM. Leishmania major promastigotes, resazurin fluorescence viability. actives 9% (n = 200,000); in the data active = inhibition above about 50%;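 note: promastigotes grown with compound for 44 hours at 28 °C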
Arbovirus inh: antivirals against arbovirus infection, primary screen, cell-based, full library, 10K replicate subset. arbovirus infection cell-based antiviral screen. inhibition, % at 10 µM. actives 0.37% (n = 200,000); in the data active = inhibition above about 30%
WT yeast gro inh: growth inhibition of WT strain, primary screen, mitochondrial fusion inhibitor project, WT and mutant strains, chemical genetic; mitochondrial fusion phenotypic screen; inhibition, % at 10 µM; actives 2.1% (n = 190,000); in the data active = inhibition above about 58%; tested in S. cerevisiae
* = called active by the depositor; . = not tested or not shown. The list is not random: actives were taken first. Their share in the collection is about 12%.

SMILES	CHOP inhibitor	Lmaj promast	Arbovirus inh	WT yeast gro inh
O=C(Cc1cn(Cc2cccc(Cl)c2)c2ccccc12)N1CCCCCC1	76*	99*	-19	68*
Cc1cc(C(=O)COc2ccccc2C(N)=O)c(C)n1CC1CCCO1 (configuration not stated)	46	-2	11	-2
Cn1cc(C(=O)N/N=C/C2=C(N3CCOCC3)C(=C\c3ccccc3)/CC2)ccc1=O	-2	-4	4	3
C=CCNCCCCOc1cccc(Br)c1	-8	96*	-20	-16
Cc1cc(C)nc(N2CCC(C(=O)NNC(=O)c3ccc(Cl)cc3)CC2)n1	14	.	.	.
CCN1N=C(c2cc(Cl)sc2Cl)CSC1=O	12	-1	-6	23
COc1cccc(/C=N/NC(=O)C(C)n2nc(C)c([N+](=O)[O-])c2C)c1O (configuration not stated)	56	94*	-7	32
COc1ccc(CCN=C(N)NS(=O)(=O)c2ccc3ccccc3c2)cc1	40	2	-5	-7
C=C(C)CNC(=S)N/N=C/c1ccco1	-21	.	.	.
C=CCn1c(-c2ccc(S(=O)(=O)N3CCOCC3)cc2)csc1=Nc1ccccc1	72*	-1	3	16
Cc1cc(=S)[nH]c(=S)[nH]1	-10	.	.	.
CC[n+]1ccccc1/C=C/c1ccc(N(C)C)cc1	10	96*	0	2
Cc1c(C(=O)NCc2cccnc2)sc2nc(-c3ccc(F)cc3)cn12	31	96*	-9	1
Cc1ccc(C(C(=O)NC2CCCC2)N2CCc3ccccc32)cc1 (configuration not stated)	79*	1	12	8
Nc1c(C(=O)Nc2ccccc2)c2nc3ccccc3nc2n1-c1ccc(O)cc1	-1	.	.	.
Cc1ccc(Cn2ncc3c(N4CCN(Cc5ccc(Cl)cc5)CC4)ncnc32)cc1	79*	69*	0	64*
O=C1c2cc(N3CCCC3)c([N+](=O)[O-])cc2C(=O)N1c1ccccc1	-8	60*	-1	5
CCOC(=O)C1=C(CSc2nc3ccccc3s2)NC(=O)NC1c1cc(C)ccc1C (configuration not stated)	75*	60*	1	13
COC(=O)c1sccc1NC(=O)CC1C(=O)NCCN1C(=O)c1ccc(C)c(C)c1 (configuration not stated)	13	.	.	.
CC(C)Oc1ccc(C(=O)Nc2cccc3cccnc23)cc1	27	-7	18	59*
CCCCCCCC[n+]1cccc2c3ccccc3ccc21	47	101*	-27	80*
Cc1[nH]c2ccccc2c1N=Nc1ccc(F)cc1	90*	3	-33	68
Cc1ccc(-c2noc(CN3CCN(c4ccccc4F)CC3)n2)cc1	74*	-8	26	30
CSc1ccc(OC2CCN(Cc3ccccc3)CC2)cc1	58	94*	-6	63*
S=c1[nH]nc(-c2ccc3ccccc3n2)n1-c1ccc2ncccc2c1	-23	88*	-1	17
SMILES	CHOP inhibitor	Lmaj promast	Arbovirus inh	WT yeast gro inh
CCOc1ccc2oc(C(=O)NCC(C)(C)CN(C)C)c(C)c2c1	-9	17	-9	-17
COc1ccc(CNC(=O)c2n[nH]c3ccccc23)cc1OC	12	-3	-3	10
O=C(Oc1c(Cl)cc(Cl)c2cccnc12)N1CCCCC1	56	9	-2	7
Clc1cc(Br)ccc1OCCCNCc1ccccc1	-1	99*	-34	91
Cc1ccc(S(=O)(=O)N2CCC(C(=O)N3CCN(Cc4ccccc4)CC3)CC2)cc1	49	-5	9	5
Cn1cc(Br)c(-c2cccc(NC(=O)CCC(=O)O)c2)n1	5	.	.	.
Cc1[nH]c2ccc(F)cc2c1CCN(Cc1ccncc1)C(=S)Nc1cccc(F)c1	24	99*	4	-5
Cc1[nH]n(-c2cccc(Cl)c2)c(=O)c1C=NCC(C)C	1	-2	4	8
Cc1ccc(Cl)c(OCC(=O)Nc2sc(C)c(C)c2C#N)c1	-3	-7	-3	-11
Cc1ccc(C2c3c(oc4ccccc4c3=O)C(=O)N2c2nnc(C(C)C)s2)o1 (configuration not stated)	85*	0	6	9
O=C(Cn1cnc2ccccc2c1=O)Nc1nnc(C2CC2)s1	6	-13	0	-11
O=C(Nc1ccc(CN2CCOCC2)cc1)c1ccc(-c2ccc(Br)cc2)o1	80*	83*	-28	64
O=c1c2ccccc2nc(SCc2ccc([N+](=O)[O-])cc2)n1-c1ccccc1	20	54*	-13	-2
CCSc1ccc(-c2nn(-c3ccccc3)cc2/C=C(/C#N)C(=O)NCCCOC)cc1	50	5	-12	-3
O=C(Nc1ccc(Cl)cn1)c1ccc2ccccc2n1	25	-4	-10	28
Cc1c(C(=O)OCC(=O)N(C)C2CCS(=O)(=O)C2)oc2ccc(Br)cc12 (configuration not stated)	9	.	.	.
Cc1ccccc1OCc1nc(-c2ccc(NC(=O)c3ccc4c(c3)OCO4)cc2)no1	74*	4	-24	7
CN1CCN(c2ccccc2NC(=O)COc2ccc(Br)cc2)CC1	22	74*	18	22
N=c1c(-c2nc3ccccc3[nH]2)cc(C(=O)c2ccco2)nn1-c1ccccc1	-123	100*	-7	-6
Cc1cccc(Nc2ncccc2C(=O)NCc2cccs2)c1C	54	79*	5	46
S=C(NCc1ccc(Cl)cc1)NC1CCN(Cc2ccccc2)CC1	18	80*	-30	19
Cc1cc(C)cc(N(CC(=O)Nc2ccccc2)C2=NC3CS(=O)(=O)CC3S2)c1 (configuration not stated)	-8	64*	9	6
COc1ccccc1CC(=O)NNS(=O)(=O)c1ccccc1[N+](=O)[O-]	10	-5	2	-13
S=C(NCC1CCCO1)Nc1ccccc1Cl (configuration not stated)	16	64*	0	2
COc1ccccc1NCC(=O)N/N=C(\C)c1cccs1	-16	1	3	-5
SMILES	CHOP inhibitor	Lmaj promast	Arbovirus inh	WT yeast gro inh
COc1cccc2cc(C(=O)NCCc3c[nH]c4ccccc34)c(=O)oc12	4	-5	-3	14
COc1cc(C2NC(=S)NC(C)=C2C(=O)Nc2cc(C)cc(C)c2)ccc1O (configuration not stated)	0	.	.	.
CCc1nn(CC(=O)NCCCN2CCCC2=O)c(=O)c2cc3sccc3n12	-7	-3	-7	10
O=C(COc1ncnc2scc(-c3ccc(Cl)cc3)c12)NCc1ccco1	37	20	-5	8
O=C(NC(c1ccc(Cl)cc1)c1c(O)ccc2ccccc12)c1ccccc1 (configuration not stated)	85*	99*	-32	56
Clc1cccc(-c2ccc(/C=N/n3cnnc3)o2)c1Cl	22	6	8	50
Cn1c(SCC(=O)N2c3ccccc3CCc3ccccc32)nnc1-c1cc2ccccc2cc1O	43	98*	1	12
CC(=O)Nc1sc(C)c(C)c1C(=O)OC(C)C	5	5	0	-9
